This is an account of results in PubChem BioAssay AID651820 (National Center for Advancing Translational Sciences (NCATS), 2012).

The whole screen tested about 340,000 compounds, of which about 12,000 (3.5%) were called active. Another 18% or so got no clear call; they are omitted. The sample as a whole holds a higher share of actives than the screen did. Unmarked numbers belong to inactive results. Calls come from the whole dose curve; as a rule, active = well fitted inhibition curve with a large enough effect; inconclusive = small, poorly fitted or top-dose-only effect, or another doubt; inactive = no such curve, though single readings can be large or run the other way.
% is set by controls: 0 for no effect and ±100 for the full control effect; potency is the fitted concentration of half-maximal effect.

The assay can be described thus: qHTS Assay for Inhibitors of Hepatitis C Virus (HCV). As to conditions: Huh7.5.1 HCVcc-Cre infection, luciferase reporter, 44 h; series mostly up to 41.8 µM; activity change, negative = inhibition: at the top concentration. In short, it runs like this: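 Compounds are dispensed onto cells plated 4 h earlier at 1,000 per well, with HCVcc-Cre virus (about 0.5 moi) added next. Following 44 h of culture, luminescent signal is measured for 15 sec after 15 min with substrate at room temperature.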
As to `O=C(NCCSc1ncc(-c2ccccc2)[nH]1)c1ccco1`, the activity change, negative = inhibition was -7.56% [at 8.37 µM].

Turning to `O=C(CNC(=O)c1cc(S(=O)(=O)N2CCOCC2)ccc1N1CCCC1)Nc1ccc(F)c(F)c1`, the “activity change, negative = inhibition” value is 5.03%.

Turning to `COC(=O)C1CCN(C(=O)NC2CC(=O)N(c3ccc4c(c3)OCCO4)C2)CC1` (stereo not drawn), the “activity change, negative = inhibition” value is 7.38%.

Regarding `CCOc1ccc(C(=O)NC2CCN(C(=O)Nc3ccccc3OC)CC2)cc1`, the “activity change, negative = inhibition” value is 0.244%.

For the compound `CCc1nnc(NS(=O)(=O)c2ccc(NC(=O)c3cccc(OC(F)(F)C(F)F)c3)cc2)s1`, the “activity change, negative = inhibition” value was 14.1%.

As to `O=C(NCc1ccccc1Cl)C1CCCO1` (stereo not drawn), the “activity change, negative = inhibition” value was 18.6%.

For `O=C(COC(=O)c1ccccc1Cl)NC1CCCCCCC1`, the “activity change, negative = inhibition” value is 6.04%.

For `COc1cc(/C=C/C2=CC(C)(C)NC(=S)N2)cc(OC)c1OC`, the “activity change, negative = inhibition” value is 0.519%.

Take `CSc1ccc(/C=C2\NC(=O)NC2=O)cc1`: the “activity change, negative = inhibition” value is 23%.

Regarding `CCOc1ccc(CC(=O)Nc2ccc(S(=O)(=O)Nc3cc(C)on3)cc2)cc1OCC`, the “activity change, negative = inhibition” value was -0.179%.

Turning to `COc1ccc(NC(=O)N(C)C[C@H]2Oc3ccc(NC(=O)C4CC4)cc3C(=O)N([C@H](C)CO)C[C@@H]2C)cc1`, the “activity change, negative = inhibition” value was -1.35%.

`O=C(COC(=O)c1ccccn1)NNC(=O)c1ccc([N+](=O)[O-])cc1`: the “activity change, negative = inhibition” value was -0.758%.

In the case of `CN(CC(=O)NCc1cccnc1)S(=O)(=O)c1cc(Cl)ccc1Cl`, the “activity change, negative = inhibition” value is -1.4%.

Turning to `COc1ccc(/C=C/C(=O)OCC(=O)N2CCN(S(=O)(=O)c3ccc(C)cc3C)CC2)cc1OC`, the “activity change, negative = inhibition” value is 0.143%.

With `Cc1cc(N2CCOCC2)nc(-c2ccc(Br)cc2)n1`, the Potency was 10 µM (active).

Turning to `N#C/C(=C/c1ccc(-c2ccccc2[N+](=O)[O-])o1)C(=O)NCCN1CCCCC1`, the “activity change, negative = inhibition” value was -12.9%.

`Cc1noc(C)c1C(=O)OC(C)C(=O)Nc1ccc2c(c1)OCO2` (stereo not drawn): the “activity change, negative = inhibition” value was 7.1%.

In the case of `O=C(CN1CCOCC1)Nc1cc(Cl)ccc1Cl`, the “activity change, negative = inhibition” value was 0.835%.

With `Cc1ccc(S(=O)(=O)Nc2ccc(F)c(S(=O)(=O)N3CCOCC3)c2)cc1`, the “activity change, negative = inhibition” value is 12.7%.

`CCc1ccc(C(CNc2nc(C(F)(F)F)nc3ccccc23)N(C)C)cc1` (stereo not drawn): the “activity change, negative = inhibition” value is -21.3%.

Take `CC(=O)c1ccc(NC(=O)CCNS(=O)(=O)c2cc(Br)cnc2N)cc1`: the “activity change, negative = inhibition” value was -1.13%.

With `O=C(NCCCO)c1cc2c([nH]c3ccccc32)c(-c2ccc(F)cc2)n1`, the Potency was 14.1 µM (active).

As to `CC(C)(CNC(=O)c1ccc(Cl)c(S(=O)(=O)N2CCc3ccccc3C2)c1)N1CCOCC1`, the Potency is 7.08 µM (active).

For the compound `COc1ccc(-c2ccc3c(c2)C2CC3CCN2CCC#N)cc1` (stereo not drawn), the activity change, negative = inhibition was -2.86% [at 8.37 µM].

In the case of `COc1ccc(CCN(C)C(=O)C2CCCN(Cc3ccc(OC)c(OC)c3)C2)cc1OC` (stereo not drawn), the “activity change, negative = inhibition” value is 2.61%.

Turning to `COc1ccc(C(CNC(=O)c2cc(S(=O)(=O)Nc3cccc(C)c3)ccc2C)N2CCCC2)cc1` (stereo not drawn), the “activity change, negative = inhibition” value is -23%.

For the compound `COc1ccc(NC(=O)Nc2ccc3c(c2)C(=O)N([C@H](C)CO)C[C@H](C)[C@@H](CN(C)C(=O)Nc2ccc4c(c2)OCO4)O3)cc1`, the “activity change, negative = inhibition” value is -11.7%.

In the case of `COc1ccccc1NC(=O)N1C[C@@H]2C[C@@H](C1)c1cccc(=O)n1C2`, the Potency was 1 µM (active).

With `CN(C)CCCNC(=O)/C=C/c1ccc(OCc2c(F)cccc2Cl)cc1`, the Potency was 2.82 µM (active).

In the case of `c1coc(CNc2ncnc3ccccc23)c1`, the Potency is 3.55 µM (active).

Consider `O=C(OCC(=O)N1CCCCCC1)c1ccc(Br)c(S(=O)(=O)N2CCOCC2)c1`, for which the “activity change, negative = inhibition” value is -0.643%.

For the compound `CC1=CC(C)(C)N(C(=O)CSc2nnc(-c3ccccc3)o2)c2ccc(C)cc21`, the Potency is 11.2 µM (active).

Consider `Cc1cc(NC(=O)c2cnn3cccnc23)n(-c2ccccc2)n1`, for which the Potency was 12.6 µM (active).

For `CC(NC(=O)c1ccc(N2CCNCC2)c([N+](=O)[O-])c1)C12CC3CC(CC(C3)C1)C2` (stereo not drawn), the “activity change, negative = inhibition” value is 17.7%.

Regarding `Cc1ccc(-c2csc(C(C#N)=C(O)CN3CCN(C(=O)c4ccco4)CC3)n2)cc1`, the “activity change, negative = inhibition” value is 6.31%.

Consider `O=C(CN1C(=O)NC2(CCOc3ccccc32)C1=O)Nc1cccc([N+](=O)[O-])c1` (stereo not drawn), for which the “activity change, negative = inhibition” value is -16.3%.

Consider `COc1ccc(CNC(=O)CN2C(=O)NC3(CCCc4sccc43)C2=O)cc1` (stereo not drawn), for which the “activity change, negative = inhibition” value is 7.77%.

On to `O=C(c1ccccc1)c1ccc(C(=O)N2CCN(c3ccccc3)CC2)cc1`, for which the “activity change, negative = inhibition” value is -4.67%.

For the compound `CCc1cccc(CC)c1NC(=S)Nc1ccc2cn[nH]c2c1`, the “activity change, negative = inhibition” value is -0.0519%.

With `COC(=O)CNc1nc(Cl)nc(N2CCC(C)CC2)n1`, the “activity change, negative = inhibition” value is 7.19%.

Consider `COc1ccc(CNc2nccs2)cc1`, for which the “activity change, negative = inhibition” value was 13.7%.

Consider `COc1cc(Cl)c(C)cc1NC(=O)CSc1nnc(CN2CCCC2)o1`, for which the “activity change, negative = inhibition” value is 9.24%.

With `O=C(Nc1ccccc1)Nc1nc2ccccc2s1`, the “activity change, negative = inhibition” value was -12.9%.

Consider `Cn1c2ccccc2c(=O)c2c(=O)n(Cc3ccco3)c(COc3ccccc3)nc21`, for which the “activity change, negative = inhibition” value is -7.18%.

`CCOC(=O)c1c(NC(=O)CSc2nnc(C)c(=O)[nH]2)sc2c1CCC2`: the “activity change, negative = inhibition” value was 2.84%.

For `Cn1c(/C(C#N)=C2/CCCCCN2)nc2ccccc21`, the “activity change, negative = inhibition” value was -26.8%.

`CN(C)c1nc(N)nc(CSc2nnnn2-c2cccc3ccccc23)n1`: the Potency was 3.16 µM (active).

Regarding `O=C(c1cccc(C(=O)N2CCN(c3ccc(F)cc3)CC2)c1)N1CCN(c2ccc(F)cc2)CC1`, the Potency was 11.2 µM (active).
